ROMK mod = ROMK potassium channel modulators, primary screen, cell-based, thallium flux, MLSMR library. ATP-sensitive inward rectifier potassium channel 1 (Homo sapiens), P48048. Tet-inducible ROMK, thallium flux fluorescence; actives lie on both sides. 130,000 compounds, 2% hits. B-score at 10 µM;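 active means signal ratio slope over the read window, or its plate-corrected B-score, at least 3 SD from the plate mean, either direction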;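 further: B-score of the F/F0 ratio slope over 7 to 12 s after thallium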
Target sequence (P48048 whole entry, looked up): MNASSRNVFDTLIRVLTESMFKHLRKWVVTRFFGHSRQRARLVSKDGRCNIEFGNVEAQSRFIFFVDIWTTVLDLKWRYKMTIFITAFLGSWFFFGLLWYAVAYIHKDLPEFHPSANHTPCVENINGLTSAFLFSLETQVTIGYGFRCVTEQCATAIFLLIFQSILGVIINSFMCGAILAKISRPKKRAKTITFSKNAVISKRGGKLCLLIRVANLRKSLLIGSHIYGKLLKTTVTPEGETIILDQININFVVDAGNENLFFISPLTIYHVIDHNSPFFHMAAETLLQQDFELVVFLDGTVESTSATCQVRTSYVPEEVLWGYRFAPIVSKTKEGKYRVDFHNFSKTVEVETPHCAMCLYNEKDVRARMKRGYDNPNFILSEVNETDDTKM
Ins promoter up = insulin promoter activators in MIN6 cells, imaging, high-content screening, mouse beta cells; MIN6 insulin promoter-GFP reporter; hits give high values; z-score at 5 µM; 190,000 compounds, 0.3% hits; AID 1625, 2009;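 active means z-score above 3 at 5 µM with at least 500 cells counted in the well; inconclusive means wells under 500 cells, flagged as cytotoxic or low count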
TbHK1 inh = Trypanosoma brucei hexokinase 1 inhibitors, primary screen, biochemical, G6PDH-coupled NADH absorbance, MLSCN library. 220,000 compounds, 0.11% hits. inhibition, % at 10 µM. recombinant TbHK1, G6PDH-coupled NADH A340. hexokinase 1 [Trypanosoma brucei];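 active means inhibition of 50% or more in the single-dose primary screen; inactive means inhibition below 50%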
HSV augment = enhancers of HSV replication in host cells, fold increase, host cell viability | HSV replication augmentation in cells | maximum fold increase | 220,000 compounds, 0.005% hits | AID 1956, 2009; in the data active means maximum fold increase above about 1.5; inconclusive means no clear call, values can overlap the other calls; tested in PC3 cells
Insulin prom inh = inhibitors of insulin promoter-driven GFP, primary screen, imaging, TRM-6 cells (human fetal islet line), eGFP reporter, cell count; reporter expression induced with tamoxifen; inhibition, % at 2 µM; 130,000 compounds, 0.9% hits; AID 1273, 2008;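 active means inhibition above the mean plus 3 SD, with well images judged a real hit on visual review, cut at about 60% in these data, passing the limit was not always enough; inconclusive means inhibition over the cutoff but images rejected on review; inactive means inhibition not above the cutoff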
ROMK retest = ROMK channel modulator hit retest, confirmation, cell-based, thallium flux, duplicate, resupplied hits; shares compounds with ROMK mod; fluorescence ratio; hits give low values; normalized thallium flux (F/F0 slope) at 10 µM; 3,000 compounds, 54% hits;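 active means Flux at 10 µM at least 3 SD below or above vehicle control mean in one or both replicates; inconclusive means no clear call, values can overlap the other calls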
Of the large screens only hits and unclear results are named; the others gave an inactive call (follow-up assays come after a bar, where shown). Many of the other results were omitted from the sample, so hits are more common in it than they were.

O=C(NC1CCCC1)c1sc(=S)n2c1[nH]c(=O)c1ccccc12	none (no result: Insulin prom inh)
CNC(=O)c1cc2c(s1)-c1ccccc1CC2	none
Cc1ccc(C)c(SCC(=O)Nc2cccc(S(=O)(=O)NC3=NCCCCC3)c2)c1	none
Cn1c(=O)c2c(SCC(=O)N3CCCc4ccccc43)nc(C3CC3)nc2n(C)c1=O	none (no result: ROMK mod, Insulin prom inh) | ROMK retest inactive
O=C(Nc1ccccc1Cl)C1CCN(Cc2cnn(-c3ccccc3)c2-n2cccc2)CC1	ROMK mod -3.19 (no result: Insulin prom inh) | ROMK retest 0.0545
CC1CCCCC1NC(=O)/C(C#N)=C/c1ccccc1F (stereo not given)	ROMK mod -5.8 | ROMK retest 0.043
Cc1ccc(C(C)C)c(OCc2nn(CC(=O)c3ccc(OC(F)F)cc3)c3[n+]2CCCCC3)c1	ROMK mod -4.15 (no result: Insulin prom inh) | ROMK retest 0.0549
Cc1nc2ccccc2nc1N/N=C/c1ccc(O)cc1	none (no result: Insulin prom inh)
CC(OC(=O)CCN1C(=O)c2cccc([N+](=O)[O-])c2C1=O)C(=O)Nc1cc(Cl)cc(Cl)c1 (stereo not given)	none
CCCNC(=O)c1cc(-c2ccc(Br)cc2)on1	none (no result: ROMK mod, HSV augment, Insulin prom inh) | ROMK retest inactive
CN(C)CCN1C(=O)C(O)=C(C(=O)c2ccco2)C1c1ccccc1F (stereo not given)	none (no result: ROMK mod) | ROMK retest inactive
O=C(O)C[C@@H]1C(=O)O[C@@H]2C(COC(=O)c3cc(O)c(O)c(O)c3)O[C@@H](OC(=O)c3cc(O)c(O)c(O)c3)[C@@H](OC(=O)c3cc(O)c(O)c4c3[C@H]1[C@H](O)C(=O)O4)[C@H]2OC(=O)c1cc(O)c(O)c(O)c1 (stereo not given in full)	none (no result: ROMK mod, Ins promoter up, HSV augment, Insulin prom inh)
CCCN1C(=O)/C(=C\C=C2\N(CC)c3ccccc3C2(C)C)SC1=S	ROMK mod -7.51, HSV augment inconclusive (no result: Ins promoter up, Insulin prom inh) | ROMK retest 0.0534
CC(=O)c1c(C)[nH]c(C(=O)N2CCc3ccccc32)c1C	none
CCOCCCNC(=O)/C(C#N)=C/c1ccc(C(=O)OC)cc1	ROMK mod -2.2 (no result: Insulin prom inh) | ROMK retest 0.045
CCCCN(CCCC)C(=O)C1(P(=O)(c2ccccc2)c2ccccc2)CCC1	none (no result: ROMK mod, Insulin prom inh)
Fc1ccccc1NC(=S)N1CCN(Cc2ccccc2)CC1	none
COc1cc(/C=C(\C#N)C(N)=O)ccc1OS(=O)(=O)c1ccc(C)cc1	none (no result: ROMK mod) | ROMK retest 0.041
COc1ccc(-c2csc(NCCc3nc4cc(C(=O)NCCCO)ccc4n3Cc3ccc(C)cc3)n2)cc1	none (no result: ROMK mod, Ins promoter up, TbHK1 inh, Insulin prom inh)
c1ccc(CN2CCC(Nc3ncnc4sccc34)CC2)cc1	none (no result: Insulin prom inh)
O=C(Nc1ccc(O)c(-c2nc3ccccc3o2)c1)C1(c2ccc(Br)cc2)CCCC1	none (no result: ROMK mod, Insulin prom inh) | ROMK retest inactive
O=C(NN1C(=O)c2ccccc2C1=O)c1ccccc1[N+](=O)[O-]	none
Cc1cc(/C=N/NC(N)=S)c(C)n1-c1ccc(Cl)cc1	ROMK mod 1.7 | ROMK retest inactive
O=C(NNC(=O)C1CCN(S(=O)(=O)c2ccc(Cl)cc2)CC1)c1ccccc1	none
c1ccc(Cc2nnc(N3CCCCC3)c3ccccc23)cc1	ROMK mod -2.25 (no result: Insulin prom inh) | ROMK retest 0.0669
Cc1ccc(NC(=O)c2cc([N+](=O)[O-])ccc2NCc2cccnc2)cc1Cl	none (no result: ROMK mod)
CCCCOc1ccc(Br)cc1CSC(=N)N	ROMK mod -4, Ins promoter up inconclusive | ROMK retest 0.057
O=C(NCC(c1cccs1)N1CCOCC1)c1ccc(Cl)c(S(=O)(=O)N2CCOCC2)c1 (stereo not given)	none (no result: ROMK mod, Insulin prom inh)
CCOC(=O)N1CCN(S(=O)(=O)c2ccc(C)c(C)c2)CC1	none (no result: Ins promoter up)
CCOC(=O)c1sc(NC(=O)c2cccs2)cc1C	none (no result: ROMK mod, Insulin prom inh)
CN(C)S(=O)(=O)c1ccc(C(=O)Nc2nc(-c3ccccc3)c(C(=O)c3ccccc3)s2)cc1	ROMK mod 1.2 | ROMK retest inactive
CC(=N/O)/C(C)=N\NC(=O)c1ccccn1	ROMK mod -3.88 | ROMK retest inactive
O=C(Nc1nnc(-c2ccccc2F)s1)C1CCN(S(=O)(=O)c2ccc(Cl)cc2)CC1	none (no result: ROMK mod, Insulin prom inh) | ROMK retest inactive
CCCS(=O)(=O)N1CCC(C(=O)NCCCN2CCC(Cc3ccccc3)CC2)CC1	ROMK mod -4.3 | ROMK retest inactive
CCOC(=O)/C(=C\c1ccc(OC(F)F)cc1)C1=Nn2c(nnc2-c2ccc(Cl)cc2)SC1	none (no result: ROMK mod)
CCOc1ccc2nc(COC(=O)c3cccc([N+](=O)[O-])c3)c(C(C)=O)[n+]([O-])c2c1	none (no result: ROMK mod, Insulin prom inh)
Oc1ccc(/C=N/NC(=S)Nc2cccnc2)cc1	none (no result: ROMK mod, Insulin prom inh)
Cc1ccc(-n2cc(CNCCCn3ccnc3C)c(-c3ccc(F)cc3)n2)cc1	none (no result: Insulin prom inh)
CCC(OCC(O)CN1CCN(CCN2C(=O)c3cccc4cccc(c34)C2=O)CC1)c1ccccc1 (stereo not given)	ROMK mod -3.6 | ROMK retest 0.059
CCOC(=O)c1[nH]c(C)c(C(=O)N2CCc3ccccc32)c1C	ROMK mod 3.2 | ROMK retest inactive
CCOc1ccc(-c2nn(-c3ccccc3)cc2/C=C2\SC(=S)N(C3CCS(=O)(=O)C3)C2=O)cc1 (stereo not given)	ROMK mod -5.4 | ROMK retest 0.049
COc1cc(CN2CCN(C(=O)CC(C)C)CC2)cc(OC)c1OC	none (no result: ROMK mod) | ROMK retest inactive
CC(C)c1ccc(NC(=O)C(c2ccccc2)N2CC(=O)Nc3ccccc32)cc1 (stereo not given)	ROMK mod 1.91 (no result: HSV augment) | ROMK retest inactive
CCn1c(/C=C/c2c(C)[nH]c3ccccc23)nc2ccccc2c1=O	none (no result: ROMK mod) | ROMK retest 0.0471
COCC1CCCN(Cc2nc(Cc3ccccc3)no2)C1 (stereo not given)	ROMK mod 0.571 (no result: Insulin prom inh) | ROMK retest inactive
CCOC(=O)COc1c(Br)cc(/C=C2\SC(=O)N(CC(=O)N3CCCC3)C2=O)cc1OC	ROMK mod -4.7 (no result: HSV augment) | ROMK retest 0.057
Cc1ccc[n+](CC(=O)Nc2cc(C(F)(F)F)ccc2Cl)c1	none (no result: ROMK mod, Insulin prom inh)
O=C(O)c1ccc(N2CCOCC2)c(N2C(=O)C3C4C=CC(C4)C3C2=O)c1 (stereo not given)	none (no result: Ins promoter up) | ROMK retest inactive
Cc1ccc(CNCC(=O)Nc2cccc(S(=O)(=O)NC3=NCCCCC3)c2)cc1	ROMK mod -2.6 (no result: Insulin prom inh) | ROMK retest 0.064
N#Cc1cc2cc3ccccc3nc2n2c(=O)c3ccccc3nc12	none (no result: ROMK mod) | ROMK retest 0.056
Cn1cc(SCC(=O)N2CCN(c3ccccc3)CC2)c2ccccc21	none (no result: ROMK mod, HSV augment, Insulin prom inh)
COc1cc2ncnc(NCc3ccccc3C)c2cc1OC	none (no result: ROMK mod) | ROMK retest inconclusive
CCOc1cc(CNCCc2ccc(S(N)(=O)=O)cc2)ccc1OCc1ccc(Cl)cc1	Ins promoter up inconclusive (no result: Insulin prom inh)
CCCCC1CC(CSC(=N)N)OC1=O (stereo not given)	none (no result: ROMK mod)
Nc1nonc1C(=O)NCCNCc1ccccc1OCc1ccc(F)cc1	none (no result: ROMK mod) | ROMK retest 0.062

Source: PubChem (several laboratories)
